Measured values as given in PubChem BioAssay (NCI).
The panel holds about 83,000 compounds, 20% with a hit somewhere; the sample as a whole holds those more often.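 Step 1: grow cells in 96-well plates. Step 2: add test compound at a single concentration. Step 3: incubate 48 h. Step 4: record percent growth.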 A number with no mark means an inactive call. Active and inactive are the calls of the source. How the source made its calls: active means growth percent below 10; inactive means the rest.

How the values were obtained:
Assay in all cases: NCI-60 one-dose screen, 48 h (100 = growth as untreated, 0 = no growth, -100 = all killed)
Conditions in all cases: 10 µM unless noted
[1] = tested on: NCI-H23 lung
[2] = tested on: NCI-H322M lung
[3] = tested on: HOP-62 NSCLC
[4] = tested on: NCI-H460 lung
[5] = tested on: HOP-92 NSCLC
[6] = tested on: NCI-H522 lung
[7] = tested on: A549/ATCC NSCLC
[8] = tested on: 786-0 renal
[9] = tested on: COLO 205 colon
[10] = tested on: DU-145 prostate
[11] = tested on: K-562 leukemia
[12] = tested on: MALME-3M melanoma
[13] = tested on: MDA-MB-231 breast
[14] = tested on: RXF 393 renal
[15] = tested on: SF-268 CNS
[16] = tested on: SF-295 CNS
[17] = tested on: SF-539 CNS
[18] = tested on: UACC-257 melanoma
[19] = tested on: M14 melanoma
[20] = tested on: HCT-15 colon

Row | SMILES | growth [1] | growth [2] | growth [3] | growth [4] | growth [5] | growth [6] | growth [7] | growth [8] | growth [9] | growth [10] [%] | growth [11] | growth [12] | growth [13] | growth [14] | growth [15] | growth [16] | growth [17] | growth [18] | growth [19] | growth [20]
1 | O=C(Nc1ccccc1O)c1ccc(Oc2cccc(C(=O)Nc3ccccc3O)c2)cc1 | 25.5% | 25.9% | 6.43% (active) | 1.59% (active) | 31.4% | -16% (active) | 7.58% (active) | 3.76% (active) | 93.4% | 12.1 | -29.1% (active) | 13.6% | 32% | 26.6% | 0.105% (active) | -28.5% (active) | 7.4% (active) | 10.4% | -44.5% (active) | 32.2%
2 | CCn1c(SCC(=O)Nc2cc(C(F)(F)F)ccc2Cl)nc2ccccc2c1=O | 70.9% | 78.8% | 64.2% | 28.6% | 9.17% (active) | 50.7% | 50.5% | 56.4% | 52.6% | 38.2 | -46.2% (active) | -15.6% (active) | -25.6% (active) | 44.4% | 32.6% | 67.3% | 69.1% | -32% (active) | -67% (active) | 36.7%
3 | CCOC(=O)c1c2c(c(C)n1Cc1ccc(OC)cc1)-c1oncc1CC2 | 87.7% | 78.5% | 62% | 99.1% | 60.6% | 99.3% | 84.8% | 79.6% | 137% | 96 | 92% | 125% | 115% | 88.1% | 81.5% | 91.3% | 79.5% | 106% | 121% | 91.3%
4 | O=C(Nc1ccc(F)cc1F)c1cc(Br)ccc1O | -12.6% (active) | 0.898% (active) | -8.56% (active) | 4.52% (active) | -25.6% (active) | -12.2% (active) | 5.78% (active) | 3.19% (active) | 7.66% (active) | 13.2 | 4.71% (active) | -30.1% (active) | -29.9% (active) | -5.34% (active) | 7.16% (active) | -24.5% (active) | 4.41% (active) | -15% (active) | 7.28% (active) | 9.98% (active)
5 | O=C(/C=C/c1cccc(Cl)c1)OCc1ccc2cc1OCC#C/C=C\C#CCO2 | 102% | 91.1% | 100% | 104% | 150% | 83.2% | 90.5% | 100% | 106% | 119 | 81.9% | 99.7% | 90.7% | 101% | 106% | 109% | 100% | 88.8% | 103% | 102%
6 | O=c1oc2ccc(Cl)cc2c(=O)n1-c1ccc(F)cc1F | 7.47% (active) | 3.62% (active) | 4.11% (active) | 7.56% (active) | -22.9% (active) | -23% (active) | 4.94% (active) | 9.41% (active) | 64.9% | 18.7 | 9.99% (active) | -23.8% (active) | 4.44% (active) | 2.26% (active) | 12.3% | -7.12% (active) | 13.2% | -13.1% (active) | 20.3% | 13.5%
7 | COc1cccc(C(=O)NC(c2ccc(C)cc2)c2cc(Cl)c3cccnc3c2O)c1 (stereo not given) | 28.7% | 9.1% (active) | 9.9% (active) | 0.0612% (active) | 31.8% | 9.38% (active) | 6.84% (active) | 6.38% (active) | 14.4% | 15.3 | 7.41% (active) | -1.84% (active) | 31.2% | 9.4% (active) | 6.71% (active) | -0.279% (active) | 1.97% (active) | -7.2% (active) | -13.9% (active) | 28.1%
8 | COc1cc(CNC(=O)c2ccsc2Nc2ccnc(C(F)(F)F)c2)ccc1O | 92.3% | 95.3% | 126% | 102% | 81.3% | 87% | 100% | 98.1% | 106% | 107 | 96.6% | 64.4% | 102% | 106% | 94.1% | 104% | 102% | 107% | 100% | 99.1%
9 | COc1ccc(C2=Nn3c(NN)nnc3SC2)cc1 | 95.9% | 95.2% | 104% | 112% | 105% | 75.5% | 87.2% | 104% | 108% | 103 | 83.3% | 109% | 103% | 95.8% | 100% | 106% | 95.6% | 84.3% | 113% | 114%
10 | O=C(CN1C=NC2C(N3CCOCC3)=NC=NC21)c1ccc(Br)cc1 (stereo not given) | 99.2% | 97.2% | 103% | 99.9% | 106% | 87.2% | 103% | 103% | 112% | 107 | 106% | 104% | 105% | 103% | 98.9% | 97.9% | 100% | 105% | 107% | 101%
11 | COc1ccc(/C=C/C(=O)c2ccc3cc(OC)c(OC)cc3c2)cc1OC | 51.7% | 56% | 36% | 40.7% | 51.4% | 31.9% | 19.5% | 42.9% | 25.9% | 46.7 | 8.48% (active) | 90.6% | 101% | 84.2% | 70.7% | 70.8% | 23.5% | 70.2% | 64.2% | 27.5%
12 | COc1c(B(O)O)cccc1-c1nc2ccc3[nH]ncc3c2c2c1C1CCC2C1 (stereo not given) | 85.1% | 84.2% | 65.7% | 51% | 108% | 59.5% | 26.6% | 52.6% | 50.4% | 72.3 | 55.6% | 136% | 71.2% | 28.5% | 67.4% | 86% | 28% | 101% | 84% | 49.6%
13 | O=c1oc2ccc(F)cc2c(=O)n1-c1ccc(Br)cc1F | 1.49% (active) | 6.65% (active) | -0.164% (active) | 4.13% (active) | -15.2% (active) | -17.9% (active) | 4.2% (active) | 2.85% (active) | 27.7% | 14.5 | 6.75% (active) | -23% (active) | -22% (active) | -0.594% (active) | 11.2% | -50.6% (active) | 2.6% (active) | -17.4% (active) | -2.25% (active) | 2.89% (active)
14 | O=C(N/N=C/c1ccccc1O)C(=O)Nc1ccc(F)cc1 | 57.7% | 26.6% | 50.1% | 23.1% | 65% | 15.7% | 44.8% | 53.8% | 9.67% (active) | 46.5 | 42.3% | 70.9% | 43.8% | 74.3% | 48.8% | 4.78% (active) | 33.7% | 27.2% | 50% | 28.2%
